Compound activity as filed in PubChem.
Cardiac RTF inh = cardiac RTF calcium desensitization; P19429+P45379; IANBD-labeled cardiac RTF, Ca2+ fluorescence; inhibition, % at 7.15 µM; 340,000 tested, 0.12% active;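 active = inhibition above the mean inhibition of all tested compounds plus 3 SD, cut at about 17% in these data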;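 note: assay run at fixed EC70 calcium of 1.6 mM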
LANA DNA inh = inhibitors of KSHV LANA C-terminal domain DNA binding | MBP-C-LANA/FAM-LBS DNA binding, fluorescence polarization | inhibition, % at 9 µM | 340,000 tested, 0.078% active;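 active = highest replicate inhibition at or above 60% at 9 µM, even if other replicates fall short; inactive = all replicates below 60% inhibition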
CRFR2-BP antag = CRF-BP/CRF-R2 complex antagonism; HEK293 CRF-R2/CRF-BP, CRF-induced calcium fluorescence; inhibition, % at 11.8 µM; 350,000 tested, 0.59% active;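 active = inhibition of the ligand-induced calcium signal above about 50% at the single tested concentration, limit read from the data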
Keap1-Nrf2 PPI = inhibitors of human Keap1-Nrf2 protein-protein interaction; Q14145; Keap1 Kelch-Nrf2 peptide fluorescence polarization, 1536-well; inhibition, % at 9.4 µM; 340,000 tested, 0.15% active; AID 504523; in the data active = inhibition above about 12%;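 note: human Keap1 Kelch domain with fluorescein labeled Nrf2 9mer peptide probe; higher means more block of Keap1 binding to Nrf2 peptide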
Target sequence (Q14145 whole entry, looked up, the tested form may be a part): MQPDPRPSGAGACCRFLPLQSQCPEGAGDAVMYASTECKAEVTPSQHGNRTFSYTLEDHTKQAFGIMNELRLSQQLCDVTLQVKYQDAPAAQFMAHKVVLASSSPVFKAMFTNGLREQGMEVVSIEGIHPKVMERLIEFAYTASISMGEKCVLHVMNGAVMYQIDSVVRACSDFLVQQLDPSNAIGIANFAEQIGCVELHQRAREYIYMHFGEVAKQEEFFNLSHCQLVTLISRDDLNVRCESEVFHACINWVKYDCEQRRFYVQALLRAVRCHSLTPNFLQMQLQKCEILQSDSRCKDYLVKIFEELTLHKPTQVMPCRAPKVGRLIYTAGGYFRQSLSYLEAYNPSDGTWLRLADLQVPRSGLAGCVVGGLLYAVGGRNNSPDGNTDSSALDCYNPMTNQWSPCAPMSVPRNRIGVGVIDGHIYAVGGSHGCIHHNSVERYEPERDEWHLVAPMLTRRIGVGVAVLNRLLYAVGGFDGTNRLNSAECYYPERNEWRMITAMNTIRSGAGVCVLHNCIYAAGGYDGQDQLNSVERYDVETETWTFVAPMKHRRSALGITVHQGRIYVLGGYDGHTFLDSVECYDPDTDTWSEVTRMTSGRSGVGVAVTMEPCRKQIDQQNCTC
RTF Ca sens act = cardiac RTF calcium sensitization; P19429+P45379; IANBD-labeled TnC RTF fluorescence at EC20 calcium; 0% EC20 calcium, 100% full calcium; activation, % at 7.2 µM; 340,000 tested, 0.24% active; AID 493008;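 active = activation above the mean over all tested compounds plus 3 SD, cut at about 30% in these data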;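 note: rise in fluorescence read as greater calcium sensitivity of cardiac thin filaments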
CRFBP-R2 agonist = CRF-BP/CRF-R2 complex agonism | HEK293 CRF-R2/CRF-BP, calcium dye fluorescence (FLIPR); percent of saturating CRF peptide response | activation, % at 13.2 µM | 350,000 tested, 0.46% active;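 active = activation of at least 50%, plus an integration ratio under a set limit after plate pattern correction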
Hits are given with their value; - = inactive; . = no result shown; + = active, no number. Compounds with a hit are over-represented: about 1.3% of the library has one in this group of screens.

SMILES	Cardiac RTF inh	LANA DNA inh	CRFR2-BP antag	Keap1-Nrf2 PPI	RTF Ca sens act	CRFBP-R2 agonist
C/C=C(\C)C(=O)OC1CC(C)(C)C[C@H]2C3=CC[C@@H]4[C@@]5(C)CCC(O[C@@H]6O[C@@H](C(=O)O)[C@@H](O)C(O[C@@H]7OC[C@H](O)[C@@H](O)[C@@H]7O[C@@H]7OC(CO)C(O)[C@@H](O)[C@@H]7O)C6O[C@@H]6OC(CO)C(O)C(O)C6O)[C@@](C)(CO)[C@@H]5CC[C@]4(C)[C@]3(C)CC(O)[C@@]12CO (some centres undefined)	-	-	-	-	-	78
CC(C)CCN1C(=O)c2ccc(C(=O)Nc3ccc(O)cc3C(=O)O)cc2C1=O	-	-	-	-	-	-
O=S(=O)(O)c1cccc2cccc(Nc3ccccc3)c12	-	96	-	-	-	-
CC(=O)Oc1ccc(C(=O)Nc2cc(C)on2)cc1	-	-	-	-	-	-
C[C@H]1c2cccc(O)c2C(O)=C2C(=O)C3(O)C(O)=C(C(N)=O)C(=O)[C@@H](N(C)C)[C@@H]3[C@@H](O)[C@@H]21 (some centres undefined)	-	-	-	-	-	-
COc1ccc(NS(=O)(=O)c2c(C)n(C)c(=O)n(C)c2=O)cc1OC	-	-	82	-	-	-
COc1ccccc1-c1ccc(/C=C2\C=CC(=O)O2)o1	.	-	-	-	.	119
N#Cc1cccc(NC(=O)Cn2c3[n+](c4ccc(C(F)(F)F)cc42)CCCCC3)c1	-	-	-	-	-	-
O=C(N/N=C/c1ccc(Cl)cc1Cl)c1ccncc1	-	-	-	-	-	-
CCCOc1ccc(C(=O)N2CCN(c3ccc(NC(=O)CC)cc3Cl)CC2)cc1	-	-	62	-	-	-
O=C(Nc1cc(S(=O)(=O)N2CCCCC2)ccc1O)c1ccccc1NS(=O)(=O)c1ccc(F)cc1	-	-	-	-	-	71.5
COc1cc(C(=O)Nc2scc(-c3ccc(Br)cc3)c2C(=O)O)cc(OC)c1OC	-	-	-	-	-	-
CC(=O)c1ccc(NC(=O)C(C)OC(=O)c2ccc(Br)o2)cc1 (centres undefined)	-	-	54	-	-	-
CCCCC(=O)N/N=C/c1ccc(-c2ccc([N+](=O)[O-])cc2)o1	-	-	-	-	-	-
CCCCC(=O)NC1(C(F)(F)F)C(=O)Nc2c1c(=O)n(C)c(=O)n2C (centres undefined)	-	-	-	-	-	-
COc1ccc(C2=CC3=C(Br)C(=O)C(C)(O)C(=O)C3=CO2)cc1 (centres undefined)	-	-	-	-	-	-
c1ccc2cc(Sc3ncnc4c3oc3ccccc34)ccc2c1	-	-	-	-	-	-
CC1=C(C(=O)OC(C)(C)C)C(c2cccc3ccccc23)NC(=O)N1 (centres undefined)	-	-	65	-	-	-
O=C(Oc1cccc(C(=S)N2CCOCC2)c1)c1cccc([N+](=O)[O-])c1	-	-	-	-	-	-
Cc1ccc(CNC(=O)C23CN(Cc4ccccc4)CC2C(c2cccc([N+](=O)[O-])c2)=NO3)cc1 (centres undefined)	-	-	-	-	-	-
Clc1ccc(NN(Cc2ccncc2)c2ccc(Cl)cc2)cc1	.	.	-	.	.	51
O=C(Cc1cccs1)Nc1nc2c(ccc3ccccc32)s1	-	-	53	-	-	-
CC(Oc1ccccc1)c1ccnc(N)n1 (centres undefined)	-	-	-	-	-	-
Cc1ccc(N=Nc2ccc(O)c(P(=O)(c3ccccc3)c3ccccc3)c2)cc1	-	-	107.6	-	-	-
C=CCSC1=N/C(=C\c2cc(OCC)c(OC(C)=O)c([N+](=O)[O-])c2)C(=O)S1	-	-	53	-	-	-
SMILES	Cardiac RTF inh	LANA DNA inh	CRFR2-BP antag	Keap1-Nrf2 PPI	RTF Ca sens act	CRFBP-R2 agonist
CN(C)c1ccc(/C=C/c2cc[n+](C)cc2)cc1	-	-	-	-	47	-
O=C(Nc1ccc(O)cc1)c1cccc(Oc2ccc([N+](=O)[O-])cc2)c1	-	-	57	-	-	-
O=C(Nc1nnc(-c2ccc(F)cc2)o1)c1cc(Cl)sc1Cl	-	-	-	-	-	91
Cc1ccc(NC(=O)CN2C(=O)S/C(=C/c3ccc(-c4cc(C(=O)O)ccc4C)o3)C2=O)cc1C	-	-	-	-	-	-
Cc1cc2c(cc1S(=O)(=O)CCC(=O)NC1CCCCC1C)OCC(=O)N2 (centres undefined)	-	-	-	-	-	83.3
Cc1ccc(S(=O)(=O)N2CCN(c3ncnc4scc(-c5ccccc5)c34)CC2)cc1	-	-	-	-	-	126.5
CCn1c(SCC(=O)NCc2ccc3c(c2)OCO3)nnc1-c1ccncc1	-	-	-	-	-	-
C=CCNC(=S)NCC	-	-	-	-	-	-
CC1CC(C#N)N(N(C)C)C1=C(C#N)C#N (centres undefined)	-	-	-	-	-	-
COCCn1c(=NC(C)=O)sc2cc([N+](=O)[O-])ccc21	-	-	-	-	-	-
c1ccc(SCCc2ccncc2)cc1	-	-	-	-	-	-
CCn1c(C)nc2cc(C(=O)NNS(=O)(=O)c3c(F)cc(F)c(Cl)c3F)ccc21	-	-	-	-	-	-
COC(=O)c1c(=O)n(O)c2ccc(OC)cc2[n+]1[O-]	-	-	-	23.6	43.8	-
CSc1nc(-c2ccc(Cl)cc2)c(C#N)c(=O)n1C	-	-	-	-	-	-
COc1ccc(N2C(=O)CSC2c2ccc([N+](=O)[O-])cc2)cc1 (centres undefined)	-	-	83	-	-	-
Cc1ccc(Cn2cc(-c3ccccc3)nn2)cc1	-	-	-	-	-	-
CCn1c2ccc(F)cc2c2nnc(NN)nc21	-	-	-	-	-	-
CC(=O)c1ccc(NC(=O)CSc2ccc(-c3ccc4c(c3)OCO4)nn2)cc1	-	-	122	-	-	-
Nc1ccc(-c2c3ccc(=O)cc-3oc3cc(O)ccc23)c(C(=O)O)c1	-	171.2	-	-	+	231.9
CCSC1=NSC2=NC(=O)/C(=C\c3coc4ccccc4c3=O)C(=N)N12	-	-	-	-	555	185
CN(C)c1ccc(C=NN2C(=O)CSC2=S)c(Cl)c1	.	.	-	.	.	50
O=S(=O)(NCc1ccccn1)c1cc(C(F)(F)F)ccc1Cl	-	-	-	-	-	-
N#C/C(=C/c1ccncc1)c1nc2ccccc2c(=O)[nH]1	-	-	-	-	-	-
CSc1ccc(CNc2nc3ccccc3n3cnnc23)cc1	-	-	-	-	-	-
CC(=O)N(Cc1ccco1)c1nc(C(=O)Nc2ccc(Cl)cc2)c(C)s1	-	-	65	-	-	-
CCN1/C(=C\C=C(C(C)=O)C(C)=O)Sc2ccccc21	-	-	-	-	78.5	80.9
O=C(Nc1cc(C(F)(F)F)ccc1Cl)C(Sc1cccc[n+]1[O-])c1ccccc1 (centres undefined)	-	-	-	-	-	160
